Screening results: PubChem, National Center for Advancing Translational Sciences (NCATS)
Sampled rows, rich in hits. Any-hit rate of the full collection: about 2.3%.
aSyn yeast inh: rescues yeast growth from alpha-synuclein toxicity | Yeast expressing alpha-synuclein, growth rescue, BacTiter-Glo, 24 h | Potency, µM (doses to about 46.1 µM), hits mostly activators | 0.14% of 370,000 active | AID 652106; also: nearly all actives have a fitted effect of over 65% in size
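Rescue of yeast growth: cells expressing toxic alpha-synuclein, induced in galactose at OD600 0.02, incubated with compound 24 h at 30 C. ATP luminescence quantified growth; inhibitors of toxicity appear as activators.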
TDP-43 yeast inh: TDP-43 toxicity inhibition in yeast | TDP-43 expressing yeast growth rescue, BacTiter-Glo, 24 h | Potency, µM (highest dose often 46.1 µM), hits mostly activators | 1.8% of 410,000 active | AID 652104; also: nearly all actives have a fitted effect of over 50% in size
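In this qHTS, compounds that restore growth of yeast expressing TDP-43 appear as activators. Cells (OD600=0.02, galactose medium, raffinose-pregrown) are incubated with compound 24 hr at 30 deg C and growth is quantified by BacTiter-Glo.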
Abeta rescue: restores growth of yeast expressing A-beta42 peptide. Potency, µM (top dose mostly 46.1 µM), hits mostly activators. AID 1347071. yeast expressing A-beta42, growth rescue, OD600, 48 h; response scale: 0% DMSO, 100% iron-clioquinol control. 0.063% of 410,000 active; also: nearly all actives have a fitted effect of over 55% in size
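Yeast A-beta toxicity model in growth medium with pinned compounds, 48 h at 30 C; growth read as absorbance at 600 nm. Normalized to FeCl3/clioquinol equimolar mix (positive) and DMSO (negative).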
FUS yeast rescue: rescues growth of FUS-expressing yeast | S. cerevisiae FUS-expressing, growth rescue, OD600, 24 h | Potency, µM (titrated, usually from 76.6 µM), actives largely listed as activators | 0.24% of 390,000 active | AID 1347120; also: nearly all actives have a fitted effect of over 55% in size
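Toxicity suppression screen in FUS-yeast. Cells induced with 2% galactose, starting OD 0.005, treated 24hr at 30C with compounds at multiple final concentrations; growth by OD600.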
Mm-Cpn inhibitor: blocks the Methanococcus maripaludis chaperonin Mm-Cpn; 0.031% of 330,000 active; purified Mm-Cpn ATPase, ADP Transcreener TR-FRET; Potency, µM (titrated, usually from 76.9 µM), usual class: inhibitors; AID 504842; also: nearly all actives have a fitted effect of over 80% in size
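25 nM Mm-CPN + cpd, 10 min 37°C; + 10 uM ATP, 30 min 37°C; buffer 30 mM Tris pH 7.4, 100 mM KCl, 5 mM MgCl2, 1 mM DTT; Transcreener ADP HTRF detection 30 min RT.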
CCT chaperon mod: changes cytosolic chaperonin activity; activity change, % (no concentration beside the values), hits read low; 0.3% of 360,000 active; purified chaperonin ATPase assay, HTRF ADP detection, 30 min; AID 651819; in the data active = activity change below about -30%
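Nucleotide hydrolysis assay: TRiC at 20–40 nM final (set by batch activity) with 10 uM ATP, 30 min at 37 °C, in presence of 76 uM compound. Detection by competitive ADP HTRF, 30 min ambient.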
Each line names hits and unclear results; the compound was inactive in the other large screens. Unless noted, calls follow the shape of the dose curve; as a rule, active = well fitted curve in the direction sought with a large enough effect; inconclusive = small, poorly fitted or top-dose-only effect, or another doubt; inactive = no such curve, though single readings can be large; an effect the other way counts as inactive or inconclusive.

COc1ccc(NC(=O)/C=C\C(=O)N(c2ccc(C(C)C)cc2)C(C(=O)NCc2ccco2)c2ccc(C)cc2)cc1 (configuration not stated)	FUS yeast rescue 4.47µM (no result: aSyn yeast inh, Mm-Cpn inhibitor, CCT chaperon mod)
CCOc1ccccc1NC(=O)CSc1nc2c([nH]c3ccccc32)c(=O)n1-c1ccccc1	none (no result: aSyn yeast inh, Mm-Cpn inhibitor, CCT chaperon mod)
COc1ccc2c(-c3ccccc3)cc(SCC(=O)N(C)C)nc2c1	TDP-43 yeast inh 22.4µM
Cc1cc(N/N=C/c2ccc([N+](=O)[O-])o2)nc2ccccc12	TDP-43 yeast inh 13µM
O=C(CSc1nc(=O)n(Cc2ccco2)c2c1CCC2)Nc1cccc(F)c1	none (no result: aSyn yeast inh, Mm-Cpn inhibitor, CCT chaperon mod)
COc1ccc2ncc(S(=O)(=O)c3ccccc3)c(N3CCC4(CC3)OCCO4)c2c1	TDP-43 yeast inh 18µM
CCc1cc(=O)oc2cc3oc(C)c(C)c3cc12	TDP-43 yeast inh 3.5µM
O=S1(=O)CC2c3ccc(F)cc3CN2CN1Cc1ccc(F)cc1 (configuration not stated)	none (no result: aSyn yeast inh, TDP-43 yeast inh, Abeta rescue, Mm-Cpn inhibitor, CCT chaperon mod)
Cc1cc(Nc2ccccc2C)n2nc(Cc3ccc(Cl)cc3)nc2n1	TDP-43 yeast inh 18µM (no result: aSyn yeast inh, Mm-Cpn inhibitor, CCT chaperon mod)
O=C(Nc1ccc(F)c(F)c1)c1ccccc1-c1ccccc1	TDP-43 yeast inh inconclusive, Abeta rescue 7.1µM (no result: FUS yeast rescue)
Cc1c(Cl)cccc1NC(=O)N1CCOc2ccccc21	TDP-43 yeast inh 12.6µM (no result: aSyn yeast inh, Mm-Cpn inhibitor, CCT chaperon mod)
Cc1ccc(C(=O)Nc2nnc(-c3ccco3)o2)cc1C	none
CC(=O)Nc1ccc(S(=O)(=O)N2CCN(c3cc(C)ccc3C)CC2)cc1	TDP-43 yeast inh 28µM, FUS yeast rescue inconclusive
O=C(C[n+]1ccccc1Cl)c1ccc2c(c1)CCCC2	none (no result: TDP-43 yeast inh, Abeta rescue, FUS yeast rescue, Mm-Cpn inhibitor, CCT chaperon mod)
COc1ccc(NC(=O)C2Cc3c(-c4ccccc4Oc4ccccc4)ccnc3O2)cn1 (configuration not stated)	TDP-43 yeast inh inconclusive, FUS yeast rescue inconclusive (no result: Mm-Cpn inhibitor)
CCCC(=O)NC(=S)Nc1cccc(NC(=O)c2ccccc2Cl)c1	TDP-43 yeast inh 11.2µM
COc1ccc(CC(=O)O/N=C(\N)c2ccc(OC)cc2)cc1	TDP-43 yeast inh 18µM
CCc1ccc(N(CC)C(=O)Cc2c(C(=O)O)n(C)c3ccccc23)cc1	TDP-43 yeast inh 28µM
O=C(N/N=C/C1C(c2ccccc2)C1(Cl)Cl)c1cccc(Cl)c1 (configuration not stated)	FUS yeast rescue 5.6µM
CCn1cc(C(=O)NCc2ccccc2)c(=O)c2cc(S(=O)(=O)N3CCCCCC3)ccc21	none (no result: aSyn yeast inh, Mm-Cpn inhibitor, CCT chaperon mod)
O=C(c1ccoc1)N1CCN(c2cc(-c3cccnc3)nc3cc(-c4cccc(Cl)c4)nn23)CC1	TDP-43 yeast inh 7.9µM, FUS yeast rescue inconclusive (no result: Mm-Cpn inhibitor)
Cc1cc(-c2ccc(C)c(S(=O)(=O)N3CC(=O)Nc4ccccc43)c2)on1	CCT chaperon mod -35
N#CCC[C@@H]1CC[C@]2(CCCN(Cc3ccccc3)C2)O1	none (no result: aSyn yeast inh, TDP-43 yeast inh, Abeta rescue, Mm-Cpn inhibitor, CCT chaperon mod)
O=C(Nc1cccc(-c2nnco2)c1)c1cccs1	none
CC(O)(C#CCN1CCCCC1)c1ccccc1 (configuration not stated)	none
CC(=O)N1CCc2c(sc3c2c(=O)n(-c2ccccc2)c(=O)n3CC(=O)Nc2ccccc2)C1	none (no result: aSyn yeast inh, Mm-Cpn inhibitor, CCT chaperon mod)
COc1ccccc1NC(=O)CSc1nnc(-c2ccoc2C)o1	TDP-43 yeast inh inconclusive
O=C(Nc1cccc(Oc2ccccc2)c1)C1Cc2c(-c3ccccc3)ccnc2O1 (configuration not stated)	none (no result: Mm-Cpn inhibitor)
CNC(=O)c1sc2ncccc2c1-n1cccc1	none (no result: aSyn yeast inh, Mm-Cpn inhibitor, CCT chaperon mod)
O=C(Nc1nccs1)c1cc(-c2ccccc2)nc2ccccc12	TDP-43 yeast inh 14.1µM
O=C(NCC1CCCO1)C(c1cccs1)N(C(=O)c1ccc(-c2ccccc2)[nH]1)C1CCCC1 (configuration not stated)	none
CC1C/C(=C/c2ccncc2)C(=O)/C(=C/c2ccncc2)C1 (configuration not stated)	TDP-43 yeast inh inconclusive, CCT chaperon mod -38
COc1ccccc1[C@H]1C(c2ccccc2)=NN(c2ccccc2)[C@@H]1CO	aSyn yeast inh inconclusive, TDP-43 yeast inh inconclusive
Cc1sc2nc(COC(=O)CNC(=O)c3cc(F)ccc3F)[nH]c(=O)c2c1C	none (no result: aSyn yeast inh, TDP-43 yeast inh, Abeta rescue, Mm-Cpn inhibitor, CCT chaperon mod)
COc1ccc(N2C(=O)CC(N3CCC(O)(c4cccc(C(F)(F)F)c4)CC3)C2=O)cc1 (configuration not stated)	TDP-43 yeast inh 18µM
O=c1ccc(C(F)(F)F)cn1Cc1cc(=O)n2ccsc2n1	none
